High-throughput results: PubChem BioAssay, Sanford-Burnham Center for Chemical Genomics
Most compounds without a hit are left out; they make up all but 2.6% or so of the library.
MLLE-PAM2 inh: inhibitors of PABP1 MLLE–PAM2 peptide binding, primary screen, biochemical, fluorescence polarization, FITC-PAM2, GST-MLLE; AID 588489, 2011; inhibition, % at 20 µM; Polyadenylate-binding protein 1 (Homo sapiens), P11940; actives 0.36% (n = 360,000); in the data active means inhibition above about 35%, passing the limit was not always enough;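 further: plate controls were DMSO wells with GST-MLLE for no effect and wells lacking GST-MLLE protein for full effect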
eIF4H inh: human eIF4H binding inhibitors, primary screen, translation initiation inhibitor project, biochemical, uHTS, fluorescence polarization; eIF4H fluorescence polarization binding assay; actives 0.94% (n = 290,000); inhibition, % at 35 µM; AID 2012, 2009;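 further: calls also rest on retests at 20 µM and on dose response follow-up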
PABP FP inh: PABP poly(A) RNA binding inhibitors, primary screen, biochemical, fluorescence polarization, uHTS | calls only at 35 µM | actives 1% (n = 290,000) | AID 2014, 2009 | Polyadenylate-binding protein 1 (Homo sapiens), P11940;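 further: calls also rest on retests at 20 µM and on dose response follow-up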
PHOSPHO1 block: PubChem AID 1565; Phosphoethanolamine/phosphocholine phosphatase (Homo sapiens), Q8TCT1; recombinant PHOSPHO1, absorbance phosphatase assay; inhibition, % at 13.3 µM; actives 1.1% (n = 290,000); in the data active means inhibition above about 60%
APOBEC3G inh: APOBEC3G DNA deaminase inhibitors, primary screen, biochemical, fluorescence, single-stranded DNA substrate, uHTS | recombinant A3G, ssDNA deamination FAM/TAMRA fluorescence | inhibition, % at 20 µM | actives 0.28% (n = 330,000);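 active means inhibition of at least 40% at 20 µM, with no more than 30% in the related APOBEC3A deaminase screen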;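 further: plate controls were DMSO wells with A3G for no effect and wells lacking A3G enzyme for full effect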
A3A deaminase: APOBEC3A ssDNA deaminase inhibitors, primary screen, selectivity assay for APOBEC3G inhibitor project, biochemical, FAM/TAMRA oligo cleavage fluorescence. AID 493011, 2011. recombinant A3A, FAM/TAMRA ssDNA deamination fluorescence. inhibition, % at 20 µM. actives 0.41% (n = 330,000);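 active means at least 40% inhibition at 20 µM here, with at most 30% in a related deaminase screen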;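 further: plate controls were A3A with DMSO for no effect and wells lacking A3A enzyme for full effect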
Target sequence (P31941 whole entry, looked up): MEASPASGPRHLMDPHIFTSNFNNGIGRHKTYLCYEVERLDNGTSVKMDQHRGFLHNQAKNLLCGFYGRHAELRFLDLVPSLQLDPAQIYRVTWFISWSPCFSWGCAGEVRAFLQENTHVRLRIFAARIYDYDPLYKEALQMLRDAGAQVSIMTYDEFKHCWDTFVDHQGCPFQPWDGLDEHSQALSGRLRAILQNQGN
* = called active by the depositor; i = inactive; ? = inconclusive; · = not tested or not shown; + = active, no number; ! = not active in a repeat. Unless noted, how the calls were made is not given here.

SMILES	MLLE-PAM2 inh	eIF4H inh	PABP FP inh	PHOSPHO1 block	APOBEC3G inh	A3A deaminase
O=[N+]([O-])c1ccc(C=CC=Cc2ccccc2)cc1	-78.1	·	·	·	·	·
Nc1nc(N)c2cc(S(=O)(=O)c3ccc4ccccc4c3)ccc2n1	2.1	·	·	·	·	·
COc1cccc(CNc2ccc(C(=O)O)cc2)c1OCc1ccccc1	1.4	1.3	i	44.0	-5.0	-0.2
Cc1cccc(C)c1OCc1n[nH]c(=S)n1-c1ccccc1	-11.6	7.1	i	-30.8	7.8	-1.3
O=S(=O)(Cc1ccc(Cl)cc1)Oc1ccc(Cl)cc1	-15.0	·	·	·	·	·
Cc1ccc(S(=O)(=O)n2ccc3c2CCCC3=O)cc1	-4.8	-3.7	i	15.9	-0.8	-0.5
Cc1c(CCC(=O)NCCCCCC(=O)O)c(=O)oc2cc3occ(-c4ccccc4)c3cc12	12.3	72.1*	+	15.3	1.4	0.4
CCc1nc2ccc(C(=O)NCc3ccc4c(c3)OCO4)cn2c1N(C)Cc1cccs1	-16.7	·	·	·	·	·
COc1ccccc1C(=O)NC(=O)CSc1nnc(SC)s1	-3.7	·	·	·	-8.6	-0.3
Cc1ccc(C(=O)NCC(=O)Nc2cccc(C(F)(F)F)c2)cc1	-11.3	+	i	-8.9	2.0	7.5
O=c1c2cc(Cl)ccc2[nH]c(=S)n1Cc1ccco1	-74.5	9.5	i	-7.5	-1.9	6.0
Cc1ccc2nc(-c3cccc(SC4CCCCC4)c3)c(NC3CCCCC3)n2c1	-6.7	·	·	·	-2.0	2.5
C=CCOC(=O)C1=C(C)NC(SCC(=O)Nc2nccs2)=C(C#N)C1c1cccs1 (stereo unspecified)	-7.2	-9.3	i	62.0*	-4.3	-1.8
CCCn1c(C)nc2c(c1=O)c1nc3ccccc3nc1n2CCC1=CCCCC1	31.1	26.3	i	68.9*	-2.4	-0.8
CCN(CC)C(=O)CSc1nnc(-c2ccccc2)n1-c1ccccc1	-98.2	0.8	i	81.6*	-6.4	-5.2
CCN1C(=O)[C@H]2[C@@H](c3ccc(C)cc3)N[C@]3(CCCN(Cc4ccccc4)C3=O)[C@H]2C1=O	-0.7	·	·	·	·	·
CC(C)Sc1nc2c(c(=O)[nH]c(=O)n2C)n1Cc1ccc(Cl)cc1	-119.8	-1.6	i	83.5*	5.1	-0.3
C[C@@H]1CN([C@H](C)CO)S(=O)(=O)c2ccc(Br)cc2O[C@@H]1CN(C)C(=O)NC1CCCC1	13.2	·	·	·	·	·
CCOC(=O)C1=C(C)Nc2ccc(C)cc2S1	50.1*	3.8	i	32.3	-6.4	-4.3
O=C(N[C@@H](Cc1ccccc1)C(=O)OCC(=O)N1CCOCC1)c1cccs1	-13.4	-0.9	i	-1.7	-3.8	2.3
Cc1[nH]c2ccc(-c3nnc(SCC(=O)c4ccc(F)cc4)o3)cc2c1C	-148.6	-6.2	i	86.6*	-6.6	-6.7
COc1cc2c(cc1OC)CN(C(=O)Cn1ccccc1=O)CC2	-1.5	79.3*	i	49.9	-1.8	8.8
Cc1ccc2cc3c(N)c(C(=O)N4CCOCC4)sc3nc2c1	0.5	0.2	i	61.4*	-11.5	-5.4
CCc1cc[n+](C(C(=S)Nc2cccc(C)c2)=C([O-])c2ccc(C)c([N+](=O)[O-])c2)cc1	-4.3	·	·	·	·	·
N/C(Cc1nc2ccccc2s1)=N\O	-34.2	12.3	i	7.4	-10.1	-1.4
SMILES	MLLE-PAM2 inh	eIF4H inh	PABP FP inh	PHOSPHO1 block	APOBEC3G inh	A3A deaminase
O=C(CCCN1C(=O)c2ccccc2C1=O)Nc1nnc(C2CC2)s1	-28.2	+	+	-25.2	-5.5	17.1
O=C1[C@H]2[C@@H](c3ccccc3)N[C@]3(CCCN(CC4CCCCC4)C3=O)[C@H]2C(=O)N1Cc1ccccc1	17.8	·	·	·	·	·
CCOc1ccc(NS(=O)(=O)c2cccc(C(=O)N3CCN(C/C=C/c4ccccc4)CC3)c2)cc1	8.0	·	·	·	·	·
Nc1c(C(=O)c2ccc(Cl)cc2)sc2nsc(SCCN3CCOCC3)c12	-70.5	32.6	i	63.1*	-1.8	3.2
Fc1cccc(/C=N/n2c(C3CCCCC3)n[nH]c2=S)c1	-89.2	-3.6	i	-104.2	3.7	-5.0
COc1ccc(-n2nc3ccc(N)cc3n2)cc1Cl	-7.8	55.3*	+	7.8	4.7	5.8
NC(N)=NS(=O)(=O)c1ccc(NC(=S)NC(=O)/C=C/c2ccco2)cc1	1.8	88.1	+	-1.3	-2.0	7.3
CCOC(=O)N1CCC(=C2c3ccc(Cl)cc3CCc3cccnc32)CC1	-2.6	1.9	i	74.5*!	-6.5	-1.8
Cc1ccc(CN2CC(C(=O)N3CCN(S(=O)(=O)c4cccc(F)c4)CC3)CC2=O)cc1 (stereo unspecified)	-9.0	·	·	·	-9.6	5.0
Cc1sc(-n2c(C)cc(/C=C3\SC(=S)NC3=O)c2C)c(C#N)c1C	-62.4	35.9	i	13.5	-0.1	13.0
CCOc1ccc(CCNC(=O)CCC(=O)N2CCOc3ccccc32)cc1OCC	5.3	2.4	i	15.1	9.7	3.2
O=C(CCCN1C(=O)CCC1=O)Nc1ccccc1F	34.4*	7.8	i	20.1	-1.0	2.4
CN1C(=O)/C(=C/c2ccc(-c3ccccc3[N+](=O)[O-])o2)SC1=Nc1ccc(Cl)c(C(=O)O)c1	-49.9	77.5*	i	-20.9	·	·
CCOC(=O)c1sc(NC(=O)CN2C(=O)C3CC=CCC3C2=O)nc1C (stereo unspecified)	-3.4	·	·	·	0.4	-0.1
CCn1c(SCC(=O)c2ccc3ccccc3c2)nnc1-c1ccco1	5.0	14.1	i	73.3*	0.2	2.5
O=C(COc1ccccc1-c1ccccc1)NN=C1CCCC1	0.9	12.0	?	60.9*	-6.2	-2.1
O=C(Nc1ccc2nc(-c3ccco3)[nH]c2c1)c1ccco1	11.7	60.7	+	1.3	2.3	4.5
COc1cccc(-n2ccnc2SCC(=O)NCc2ccccc2)c1	-8.6	5.0	i	61.5*	-8.1	-2.3
O=C(O)Cn1cc(/C=N/NC(=O)c2cc3cc(Br)ccc3o2)c2ccccc21	5.0	4.7	i	36.8	-7.8	-7.0
CCOc1cc(C(=O)CSc2nnc(CNc3ccc(Cl)cc3)o2)ccc1NC(=O)CC	-45.6	-1.6	i	84.1*	0.4	1.6
COC(=O)C1=C(C)N(Cc2ccccc2)C(=NCc2cccc(C(F)(F)F)c2)N[C@H]1c1cccc(F)c1	-0.6	-19.3	i	-7.3	-2.9	-1.8
CCCn1c(SCc2nc3sc(C)c(C)c3c(=O)[nH]2)nc2ccccc2c1=O	-111.2	48.0	i	68.7*	-0.7	4.1
COc1ccc2cc3c(N)c(C(=O)N4CCCC4)sc3nc2c1	·	3.7	i	-16.3	-6.2	-5.6
Cc1ccc(-c2ccc(/C=N\NC(=O)C3C(=O)NCC3c3ccccc3)o2)cc1Cl (stereo unspecified)	5.6	1.0	i	60.4*	-0.7	-0.6
